Screens as filed in PubChem BioAssay.
Sampled rows, rich in hits. Any-hit rate of the full collection: about 10%.
SW480 rerep: induces DNA re-replication in SW480 colon adenocarcinoma cells; SW480 DNA re-replication, Hoechst DNA content imaging, 48 h; Potency, µM (titrated, usually from 46.1 µM), without a hit: top-dose re-replication activation, usual class: activators; hit rate 1.8% among 340,000; also: % of control where 0% means no effect; nearly all actives have a fitted effect of over 55% in size
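SW480 cells exposed to compounds for 48 hr at 37 C, 5% CO2, then Hoechst-stained 40 min. Nuclear DNA content imaged by fluorescence scanning (405 nm excitation, 500-530 nm emission); re-replication scored as increased high-intensity nuclei.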
RORgamma inh: ROR gamma (mouse) transcription inhibition. P51450. Drosophila S2 Gal4-RORgamma UAS-luciferase reporter, 20 h. Potency, µM (doses to about 53.6 µM), for the others: top-dose activity change, negative = inhibition, hits mostly inhibitors. hit rate 5.4% among 310,000. AID 2551; also: % is scaled to controls: 0 for no effect and ±100 for the full control effect; nearly all actives have a fitted effect of over 60% in size
Target sequence (P51450 whole entry, looked up, the tested form may be a part): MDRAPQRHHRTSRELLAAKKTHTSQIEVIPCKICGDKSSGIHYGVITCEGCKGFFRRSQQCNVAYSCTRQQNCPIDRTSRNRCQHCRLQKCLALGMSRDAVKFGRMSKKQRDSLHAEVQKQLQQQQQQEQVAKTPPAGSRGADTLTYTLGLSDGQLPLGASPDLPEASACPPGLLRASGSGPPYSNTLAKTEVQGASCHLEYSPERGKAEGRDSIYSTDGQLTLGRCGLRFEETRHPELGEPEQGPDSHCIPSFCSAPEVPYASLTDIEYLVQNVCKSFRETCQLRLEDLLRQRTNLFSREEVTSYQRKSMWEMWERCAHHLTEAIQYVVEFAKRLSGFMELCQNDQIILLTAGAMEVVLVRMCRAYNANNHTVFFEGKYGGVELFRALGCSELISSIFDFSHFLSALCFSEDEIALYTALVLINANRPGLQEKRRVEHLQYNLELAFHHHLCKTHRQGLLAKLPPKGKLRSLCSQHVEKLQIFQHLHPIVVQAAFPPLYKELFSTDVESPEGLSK
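Luciferase reporter read in Schneider cells carrying Gal4-RORγ (mouse) and UAS-Photinus luciferase; cells given compound 1 h before 700 uM copper sulfate induction, then incubated 20 h at ambient temperature.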
KB-3-1 cytotox: KB-3-1 parental cell cytotoxicity | KB-3-1 viability, CellTiter-Glo ATP luminescence, 72 h | Potency, µM (highest dose often 46.1 µM), hits mostly cytotoxic | hit rate 1.4% among 400,000 | AID 1347075; also: % is scaled to controls: 0 for no effect and ±100 for the full control effect; nearly all actives have a fitted effect of over 60% in size
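Viability of parental KB-3-1 cells, measured by CellTiter-Glo luminescence, followed a 72 h incubation at 37 °C with pinned compounds in phenol-red-free DMEM containing 10% FBS.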
Gal4-VP16 FLuc: inhibits Gal4-VP16 luciferase reporter, ROR gamma counter-screen; hit rate 3.5% among 310,000; AID 2546; Potency, µM (top dose mostly 53.6 µM), without a hit: at the top dose activity, negative = inhibition, hits mostly inhibitors; Drosophila S2 Gal4-VP16 UAS-luciferase, luminescence, 20 h;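 also: Gal4-VP16 expression switched on by copper sulfate through the metallothionein promoter; % is scaled to controls: 0 for no effect and ±100 for the full control effect; nearly all actives have a fitted effect of over 50% in size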
KB-V1 MDR tox: KB-V1 MDR subline cytotoxicity. AID 1347076. KB-V1 MDR cells viability, CellTiter-Glo, 72 h. Potency, µM (highest dose often 46.1 µM), usual class: cytotoxic. hit rate 3.4% among 400,000; also: % is scaled to controls: 0 for no effect and ±100 for the full control effect; nearly all actives have a fitted effect of over 60% in size
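Readout: CellTiter-Glo luminescence, 10 min after addition. Cells: KB-V1 MDR subline, 72 h at 37 degrees C with compound. Analysis: corrected, normalized data fitted to concentration-effect curves.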
MCF10A rereplic: DNA re-replication induction in MCF 10a cells | MCF 10A DNA re-replication, Hoechst nuclear intensity, 48 h | Potency, µM (highest dose often 46.1 µM), without a hit: top-dose activity, positive = re-replication, usual class: activators | AID 624296 | hit rate 2.9% among 350,000; also: % of control where 0% means no effect; nearly all actives have a fitted effect of over 50% in size
Starred values were filed as active, the others as inactive. Calls follow the shape of the dose curve; as a rule, active = well fitted curve in the direction sought with a large enough effect; inconclusive = small, poorly fitted or top-dose-only effect, or another doubt; inactive = no such curve, though single readings can be large; an effect the other way counts as inactive or inconclusive. Potency is read from the fitted curve at half-maximal effect.

What do the screens show for `COc1cc2c(c(OC)c1OC)C(=O)CC2`?
SW480 rerep: -15%; RORgamma inh: 0%; KB-3-1 cytotox: inactive; Gal4-VP16 FLuc: -8%; KB-V1 MDR tox: inactive; MCF10A rereplic: -1%

What do the screens show for `Cc1ccc(CNC(=O)c2ccc(-c3nc(CN4CCc5ccccc54)c(C)o3)cc2)cc1`?
KB-3-1 cytotox: inactive; KB-V1 MDR tox: inconclusive

Results for CCOC(=O)C(CN1CCCC1)c1ccccc1 (stereo unspecified) ?
SW480 rerep: -9%; KB-3-1 cytotox: inactive; KB-V1 MDR tox: inconclusive; MCF10A rereplic: 18%

How did Cc1ccc(CNC(=S)Nc2ccc(C)c([N+](=O)[O-])c2)cc1 do in these assays?
SW480 rerep: -3%; RORgamma inh: 6.3µM*; KB-3-1 cytotox: inactive; Gal4-VP16 FLuc: 3.5µM*; KB-V1 MDR tox: inconclusive; MCF10A rereplic: inconclusive

How did CC1=CC2C(C(O)CC3(C)C2CC(C)C32OCOC23COCO3)C2(C)C/C(=C\O)C(=O)C=C12 (stereo unspecified) do in these assays?
SW480 rerep: 15µM*; KB-3-1 cytotox: inconclusive; KB-V1 MDR tox: inconclusive; MCF10A rereplic: 4.6µM*

How did Cc1ccc(C(=O)NC(=S)N2CCCC2)cc1 do in these assays?
SW480 rerep: -10%; RORgamma inh: 0.89µM*; KB-3-1 cytotox: inactive; Gal4-VP16 FLuc: 5µM*; KB-V1 MDR tox: inactive; MCF10A rereplic: 0%

How did CCCCNc1c(-c2cccnc2)nc2nc(C)cc(C)n12 do in these assays?
KB-3-1 cytotox: inactive; KB-V1 MDR tox: inconclusive

How did O=C(c1ccc(Cl)cc1)N1CCC(O)(CSc2ccc(Cl)cc2)CC1 do in these assays?
SW480 rerep: 1%; RORgamma inh: inconclusive; KB-3-1 cytotox: 0.0007µM*; Gal4-VP16 FLuc: -22%; KB-V1 MDR tox: inactive; MCF10A rereplic: 16%

What do the screens show for `CC(C)NC(=O)C1(C)CCN1C(=O)c1cccc(F)c1` (stereo unspecified)?
KB-3-1 cytotox: inactive; KB-V1 MDR tox: inactive

What do the screens show for `COc1ccc(N2C(=O)CCSC23C(=O)N(Cc2ccc(F)cc2)c2ccccc23)cc1` (stereo unspecified)?
KB-3-1 cytotox: inactive; KB-V1 MDR tox: inactive

Results for COc1ccc(/C=C/C(=O)NCc2cnn(C)c2C)cc1COc1ccc(Br)cc1 ?
SW480 rerep: -2%; RORgamma inh: 23%; KB-3-1 cytotox: inactive; Gal4-VP16 FLuc: 0%; KB-V1 MDR tox: 15µM*; MCF10A rereplic: inconclusive

How did O=C(COC(=O)c1ccc(F)c([N+](=O)[O-])c1)NC(=O)NCc1ccccc1 do in these assays?
SW480 rerep: inconclusive; KB-3-1 cytotox: inactive; KB-V1 MDR tox: inconclusive; MCF10A rereplic: 21µM*

How did CCS(=O)(=O)N1CCc2cc(C(=O)N3CCN(c4ccc(OC)cc4)CC3)ccc21 do in these assays?
KB-3-1 cytotox: inactive; KB-V1 MDR tox: inactive

Results for CN1CCN(c2ncc3c(n2)CCN(Cc2cc(Br)cs2)C3)CC1 ?
KB-3-1 cytotox: inactive; KB-V1 MDR tox: inactive

Results for COc1ccccc1-n1cnnc1SCC(=O)c1cc(C)n(Cc2cccs2)c1C ?
SW480 rerep: -5%; RORgamma inh: 21%; KB-3-1 cytotox: inactive; Gal4-VP16 FLuc: -4%; KB-V1 MDR tox: 16µM*; MCF10A rereplic: 9%

Results for Cc1cccc(CN2CCCC(C(=O)c3ccc4c5c(cccc35)CC4)C2)n1 (stereo unspecified) ?
SW480 rerep: inconclusive; RORgamma inh: 4µM*; KB-3-1 cytotox: inactive; Gal4-VP16 FLuc: 13µM*; KB-V1 MDR tox: inconclusive; MCF10A rereplic: inconclusive
